# Measured values published in PubChem BioAssay (NCI).
# Values joined by “and” are separate entries in the source; they are usually repeats but may differ in a detail not shown here. Equal values may be shown once. Compounds without any hit were thinned out: in the full panel of roughly 83,000, 20% have a hit.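 Plates (96-well) were seeded with cells, treated with compound at one concentration, and incubated for 48 hours before percent growth was determined.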 Unmarked numbers belong to inactive results. Active and inactive are the calls of the source. How the source made its calls: active means growth percent below 10; inactive means the rest.
# Test system: MDA-MB-468 breast
# Assay: NCI-60 one-dose screen, 48 h (100 = growth as untreated, 0 = no growth, -100 = all killed)
# Settings: 10 µM unless noted
row,SMILES,growth
1,CCCCCCCCNc1ncnc2c1ncn2Cc1nnc2c3ccccc3c(Cl)nn12,40.6%
2,COc1cc2cc(OC(C)=O)c3cc4c(cc3c2c(OC)c1OC)OCO4,96.4%
3,c1ccc(CO[C@H]2CO[C@H]3[C@@H]2OC[C@@H]3Oc2ccc(Nc3ncnc4ccsc34)cc2)cc1,51.5%
4,COc1ccc(SC2c3cc(OC)c(OC)cc3Oc3nc(N)c(C#N)c(N)c32)cc1 (stereo unspecified),-40.7% (active)
5,O=C(Cc1ccc(-c2ccc(OCCN3CCOCC3)cc2)cn1)NCc1ccccc1,-17% (active)
6,COc1cc(C2NC(c3ccc(Cl)cc3)C(C)/C(=N/NC(N)=S)C2C)cc(OC)c1OC (stereo unspecified),88%
7,COc1ccc(-c2[nH]nc(N)c2-c2cc(OC)c(OC)c(OC)c2)cc1,34%
8,CC1CCC(=O)N1c1ccc(N)cc1 (stereo unspecified),115%
9,C#Cc1nc(/C=C/CCCCCCC(=O)NO)cs1,54.8%
10,O=C(CC(=O)c1ccccc1O)c1ccccc1,71.9%
11,Cc1nc2nc(N)nc(N)c2nc1C,97.6%
12,CCC(C)CC(N)O (stereo unspecified),94.1%
13,Cc1ccc(Cl)cc1NC(=O)N(C)CCO,132%
14,CC(=O)N1CCN(CCNC(=O)n2cc(-c3ccncc3)c(-c3cc(O)cc(Cl)c3)n2)CC1,32.4%
15,c1csc(C2=NN3C(C2)c2ccccc2OC3c2ccncc2)c1 (stereo unspecified),103%
16,COc1ccc(C2C=C(c3ccc(Cl)cc3)N=C3SC=C(C)N32)c(Br)c1 (stereo unspecified),8.58% (active)
17,Oc1c(-c2cc(C(F)(F)F)[nH]n2)cc(Cl)c(OCc2ccc(Cl)cc2)c1-c1ccc(Cl)c(C(F)(F)F)c1,-21.4% (active)
18,O=c1[nH]c(Cc2nc3ccccc3s2)nc2cc(Br)ccc12,92.4%
19,COc1cccc(/C=N/C(=S)NC2(C)C3CCC(C3)C2(C)C)c1O (stereo unspecified),57%
20,O=C1C=CC(=O)N1CO,117%
21,CC[C@H](C)[C@H]1NC(=O)[C@@H](N[C@](C)(O)[C@@H](N)CC(C)C)[C@@H](C)OC(=O)[C@H](Cc2ccc(OC)cc2)N(C)C(=O)[C@@H]2CCCN2C(=O)[C@H](CC(C)C)NC(=O)[C@@H](C)C(=O)[C@H](C(C)C)OC(=O)C[C@@H]1O,-31.2% (active)
22,Cc1c2c(nn1C(=O)c1nn(-c3ccc(Cl)cc3)cc1O)-c1ccccc1CC2,13.9%
23,Cc1nc2ncccc2nc1Nc1ccc(S(=O)(=O)Nc2ccccn2)cc1,109%
24,CCOC(=O)c1c(C)nc2c(c1N)CC(=O)N2Cc1ccc(F)cc1,91%
25,Cc1cc(N2CCCC2)nc(N(CCCNc2ccnc3cc(Cl)ccc23)Cc2ccccn2)n1,53.2%
26,CCC(=O)Oc1ccc(OCc2ccccc2)cc1,104% and 118%
